Only some compounds are listed: those with a hit (about 7.3% of all), similar ones and a draw of the others.
KinaseGlo FLuc: Counterscreen for Luciferase (Kinase-Glo TM) Inhibition; Luciferin 4-monooxygenase (Photuris pensylvanica), Q27757; Kinase-Glo luciferase, ATP luminescence, 8 min; Potency, µM (top dose mostly 38.3 µM), usual class: inhibitors; 200,000 tested, 0.28% active; further: nearly all actives have a fitted effect of over 60% in size
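Kinase-Glo luciferase light output from ATP and luciferin was measured with 10 uM ATP, within the enzyme's linear range. Buffer: 50 mM imidazole pH 7.2, 50 mM KCl, 7 mM MgCl2, 0.01% Tween 20, 0.05% BSA; luminescence read after 8 min at ambient temperature.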
FLuc counter: qHTS profiling assay for firefly luciferase inhibitor/activator using purifed enzyme and Km concentrations of substrates (counterscreen for miR-21 project); 360,000 tested, 6.9% active; purified FLuc, Km substrates, luminescence inhibition; Potency, µM (highest dose often 57.5 µM), hits mostly inhibitors; AID 588342, 2011; Luciferin 4-monooxygenase (Photinus pyralis), P08659; further: nearly all actives have a fitted effect of over 55% in size
Target sequence (P08659 whole entry, looked up): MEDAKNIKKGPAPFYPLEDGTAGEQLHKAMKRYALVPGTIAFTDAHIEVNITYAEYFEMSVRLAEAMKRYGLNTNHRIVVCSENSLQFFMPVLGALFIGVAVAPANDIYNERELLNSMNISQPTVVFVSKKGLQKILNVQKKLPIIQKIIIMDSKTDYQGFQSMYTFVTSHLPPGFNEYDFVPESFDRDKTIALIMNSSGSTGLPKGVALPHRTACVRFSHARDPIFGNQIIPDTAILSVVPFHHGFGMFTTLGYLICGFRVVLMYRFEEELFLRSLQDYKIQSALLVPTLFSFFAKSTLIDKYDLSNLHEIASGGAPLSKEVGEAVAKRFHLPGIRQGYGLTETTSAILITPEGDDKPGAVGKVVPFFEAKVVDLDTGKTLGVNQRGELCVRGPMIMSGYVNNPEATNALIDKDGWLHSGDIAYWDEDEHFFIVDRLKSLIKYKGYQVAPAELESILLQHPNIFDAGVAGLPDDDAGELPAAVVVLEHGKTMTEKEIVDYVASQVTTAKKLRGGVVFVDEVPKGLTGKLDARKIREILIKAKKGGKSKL
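Biochemical qHTS of compounds, final roughly 60 µM downward over six points, against 10 nM purified firefly luciferase using Km concentrations of substrates (10 uM D-luciferin, 10 uM ATP) in Tris acetate pH 7.5 buffer; luminescence output.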
Rab9 promoter act: qHTS Assay for Rab9 Promoter Activators; Huh7 Rab9 promoter-luciferase reporter, luminescence, 24 h; Potency, µM (top dose mostly 9.22 µM), actives largely listed as activators; 320,000 tested, 2.8% active; further: nearly all actives have a fitted effect of over 60% in size
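Promoter activation is measured as luciferase luminescence in Huh7 cells stably transfected with a Rab9 promoter–luciferase construct, following 24 h compound exposure at 37 °C and 10 min reagent incubation at ambient temperature.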
NPC1 promoter act: qHTS Assay for NPC1 Promoter Activators. Potency, µM (highest dose often 9.22 µM), most hits filed as activators. 320,000 tested, 2.4% active. Huh7 NPC1 promoter luciferase reporter, 24 h. AID 485313, 2010; further: nearly all actives have a fitted effect of over 60% in size
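Huh7 reporter cells (NPC1 promoter driving luciferase) are dosed with compound for 24 h at 37 °C, 5% CO2; luciferase detection reagent is then added and luminescence measured after 10 min at ambient temperature.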
SMN2 splice up: qHTS Assay for Enhancers of SMN2 Splice Variant Expression | HEK293 SMN2-luciferase splicing reporter, luminescence, 30-36 h | Potency, µM (series often up to 46.1 µM), usual class: activators | 210,000 tested, 2.8% active | AID 1458, 2008; further: nearly all actives have a fitted effect of over 55% in size
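qHTS luciferase splicing reporter: luminescence rises when SMN2 exon 7 is included in transfected HEK293 cells. Compound exposure lasted 30-36 h at 37C, with 4.5 mM final sodium butyrate as control, followed by a ONE-Glo read.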
A number is an active result; - = inactive; ? = inconclusive; . = no result shown; [ ] = another dose, or the depositor's remark. The call rests on the fitted dose curve; in most records, active means well fitted curve in the direction sought with a large enough effect; inconclusive means small, poorly fitted or top-dose-only effect, or another doubt; inactive means no such curve, though single readings can be large; an effect the other way counts as inactive or inconclusive.

SMILES	KinaseGlo FLuc	FLuc counter	Rab9 promoter act	NPC1 promoter act	SMN2 splice up
Cc1cccc(NC(=O)c2ccccc2Br)n1	-	?	-	-	-
O=C(NC(=S)Nc1ccc(CN2CCOCC2)cc1)c1ccc(-c2cccc(Cl)c2)o1	.	?	-	-	.
COc1ccc(S(=O)(=O)Nc2cc(-c3cn4cccc(C)c4n3)ccc2C)cc1C	.	?	.	.	-
COc1ccc(-n2nc3cc(C)c(NC(=O)C(C)C)cc3n2)cc1	-	0.213µM	0.316µM	0.316µM	2.82µM
COc1cc(/C=N/Nc2ccc(F)cc2F)cc(OC)c1OC	.	?	-	-	.
Cc1ccc(O)c(C(=O)/C=C/c2ccc3c(c2)OCCO3)c1	-	24µM	?	-	-
COc1ccc(OCC(=O)N/N=C(\C)c2cccs2)cc1	.	?	-	-	.
CC(=O)N(C(C)=O)n1c(/C=C/c2ccc([N+](=O)[O-])cc2)nc2ccccc2c1=O	.	-	-	-	.
Cc1c(C2=CCN(S(=O)(=O)c3ccc(Cl)cc3)CC2)c2ccccc2n1CC(=O)N1CCCC1	.	-	.	.	-
N#C/C(=C(/O)c1cc2ccccc2o1)c1nc2ccccc2s1	.	6.7µM	?	3.2µM	.
O=[N+]([O-])c1ccccc1N/N=C\c1ccccc1Cl	?	0.67µM	2.8µM	?	7.9µM
NC(=O)c1c(NC(=O)c2cnccn2)sc2c1CCCC2	-	2.7µM	2µM	?	?
CCCc1cc(=O)[nH]c2nnc(SCC(=O)Nc3cccc(C)c3)n12	.	-	.	.	.
Brc1ccc(-c2cn3ccccc3n2)s1	?	0.76µM	0.35µM	1µM	7.1µM
COc1ccc(OCc2cc(C(=O)NCCc3ccccc3)no2)c(Cl)c1	.	?	-	-	.
COc1ccc(C(=O)O/N=C(\N)c2ccccc2)cc1OC	.	11µM	3.5µM	2.8µM	.
CC(=O)NC1C(=O)N(CCN2CCOCC2)c2ccc(C)cc21 (centres undefined)	.	21µM	-	-	.
CCc1ccc(/C=C(/C#N)c2nc(-c3ccc(C)cc3)cs2)cc1	.	-	.	.	-
O=c1n(S(=O)(=O)c2cccc3cccnc23)c2ccccc2n1S(=O)(=O)c1cccc2cccnc12	-	-	-	-	11.2µM
Cc1c(NC(=S)N/N=C/c2ccc(O)cc2)c(=O)n(-c2ccccc2)n1C	-	-	-	-	-
O=C(c1ccc(Cl)cc1)c1cnc(Nc2ccccc2Cl)s1	-	1.5µM	1.1µM	1.8µM	22µM
Cc1ccc(OCCSc2nc3ccccc3n2CC(=O)N2CCCCC2)cc1C	.	-	.	.	.
c1ccc2sc(SN3CCOCC3)nc2c1	-	24µM	-	-	-
NC(=O)COc1ccc(NC(=O)OCc2ccccc2)cc1	-	12µM	-	-	-
CCOC(=O)CNC(=O)c1cnn2cccnc12	-	-	-	-	-
SMILES	KinaseGlo FLuc	FLuc counter	Rab9 promoter act	NPC1 promoter act	SMN2 splice up
COc1ccccc1/C=C/c1nc(C#N)c(N2CCCCC2)o1	.	-	.	.	?
Cc1ccc(/C=N/N2C(=O)c3ccccc3NC2c2ccc(C)cc2)cc1 (centres undefined)	-	?	?	-	13µM
Cn1cnc2cc(NC(=O)c3cccs3)ccc21	-	16.9µM	2.82µM	?	.
CCCCCCCCCCCCOCC1CO1 (centres undefined)	.	.	.	.	-
O=C(Cc1ccccc1F)Nc1nc(-c2ccc(F)cc2)cs1	.	11µM	?	-	.
O=C(N/N=C/c1cc(Cl)c(O)c(Cl)c1)c1cc2c(ccc3ccccc32)o1	.	2.1µM	-	-	.
CC(=O)c1c(C)[nH]c(C(=O)OCC(=O)N2CCc3ccccc32)c1C	.	-	?	4µM	.
O=C(Nc1ccc(N2CCCC2)cc1)c1ccccc1F	-	2.1µM	0.5µM	0.5µM	2.8µM
C[C@@](O)(CNS(=O)(=O)c1ccccc1)c1ccccc1	-[7.66 µM]	.	.	.	-[9.22 µM]
CN(c1ccc(C(=O)Nc2ccc3c(c2)OCO3)cc1)S(C)(=O)=O	.	12µM	4µM	2.8µM	.
C=CCN=c1scc(-c2ccco2)n1/N=C/c1ccc(O)c(O)c1O	.	4.8µM	?	-	.
O=C(N/N=C\c1cccnc1)c1ccc(Cl)s1	.	13µM	-	-	.
COc1ccccc1NC(=O)CSc1nnc(NC(=O)NC2CCCCC2)s1	.	2.4µM	.	.	.
Oc1ccc(-c2csc(Nc3ncccn3)n2)cc1O	-	8.49µM	-	-	?
Cc1cc(-c2ccccc2)nc(N/N=C/c2ccc(O)cc2)n1	.	1.5µM	-	-	.
Cc1cc(C(=O)Cn2nnc3ccccc3c2=O)c(C)n1Cc1cccs1	-	0.6µM	0.45µM	0.35µM	-
CN1c2ccccc2C(C)(C)C12C=Nc1c(ccc3ccccc13)O2 (centres undefined)	-	15µM	-	-	-
Cc1ccc(NC(=O)Cn2c(=O)n(Cc3ccccc3)c(=O)c3sc4ccccc4c32)cc1	.	-	.	.	-
c1ccc(N2CCN(c3ncnc4[nH]ncc34)CC2)cc1	.	-	.	.	.
COc1ccc(CNC(=O)Cn2ccc3cc(S(=O)(=O)N4CCCCCC4)ccc32)c(OC)c1	.	-	.	.	.
Cc1cccc(C(=O)c2c(N)sc3c2CCCC3)c1	.	-	-	-	.
Cc1cc(N/N=C/c2ccccc2Cl)nc(NCc2ccccc2)n1	-	7.6µM	-	-	-
Clc1ccc(Cn2c(/C=C/c3ccco3)nc3ccccc32)cc1	-	10.7µM	3.55µM	?	-
COc1cccc(C(=O)Nc2nc3c(s2)CCCC3)c1	.	1.9µM	.	.	.
CCOC(=O)Nc1nnc(/C=C/c2ccc(OC)cc2)s1	-	13µM	-	-	-
SMILES	KinaseGlo FLuc	FLuc counter	Rab9 promoter act	NPC1 promoter act	SMN2 splice up
Cc1ccccc1OCC(=O)Nc1ccc(N2CCN(C)CC2)c(Cl)c1	.	12µM	-	?	.
CCc1ccc2oc(C(=O)Nc3ccccc3C(=O)OC)cc(=O)c2c1	.	-	.	.	-
CC(=O)Nc1ccc(/C=C2/Sc3ccccc3C2=O)cc1	-	0.76µM	-	-	-
Cc1ccc(C(=O)COC(=O)c2cc(-c3ccc(Cl)cc3)nc3ccccc23)cc1	.	-	.	.	-
CCc1ccc(NC(=O)Nc2ccc3c(c2)CCC3)cc1	.	-	?	?	.
COc1ccc(N(C(=O)c2cccc(C)c2)S(=O)(=O)c2ccc(C)cc2)cc1	.	-	.	.	-
O=C(Nc1cccnc1)c1cccs1	-	-	-	-	8.9µM
COc1ccc(CCNC(=O)CCCn2c(=O)c3ccccc3n(CC(=O)Nc3cccc(C)c3)c2=O)cc1OC	.	-	.	.	-
COC(=O)c1sc(-c2ccccc2)cc1NC(=O)Nc1ccc(Cl)cc1	.	-	.	.	-
CCOC(=O)c1oc2cc(OCC(=O)OC)ccc2c(=O)c1-c1ccc(OC)c(OC)c1	.	-	-	-	.
CCOc1ccc(N(CC(=O)Nc2cc(C)cc(C)c2)S(C)(=O)=O)cc1	.	?	-	?	.
CS(=O)(=O)Nc1ccc(-c2nc3ccccc3s2)cc1	.	1.1µM	.	.	.
O=C(NC(=O)c1ccc(F)cc1F)Nc1ccc(Cl)cc1	.	-	2.2µM	?	.
COc1ccc(/C=C/C(=O)NCCCc2ccccc2)cc1	-	?	-	-	-
Cc1cccc(CNC(=O)c2cnc3sc(N4CCOCC4)nn3c2=O)c1	.	-	.	.	.
Cc1nc(Nc2ccc3c(c2)OCCO3)c2oc3ccccc3c2n1	-	?	-	-	-
